From PubChem BioAssay (NCI)
This is part of a sample that, as a whole, favours compounds with a hit. Of some 83,000 tested, about 20% had one in any assay.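 Percent growth is the endpoint: 0 to 100 indicates growth inhibition (40 means 60% inhibition), 0 means no net growth, and negative values indicate cell death.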 The source made the active and inactive calls. The calls were made as follows: active = growth percent below 10; inactive = the rest.

Key:
Experiment in all cases: NCI-60 one-dose screen, 48 h (100 = growth as untreated, 0 = no growth, -100 = all killed)
Conditions in all cases: 10 µM unless noted
[1] = system: DU-145 prostate
[2] = system: K-562 leukemia
[3] = system: MALME-3M melanoma
[4] = system: MDA-MB-231 breast
[5] = system: RXF 393 renal
[6] = system: SF-268 CNS
[7] = system: SF-295 CNS
[8] = system: SF-539 CNS
[9] = system: M14 melanoma

Measured: growth

CC(C)OP(=O)(CCC(=O)c1c[nH]c2ccccc12)OC(C)C
inactive: [1] 116% | [2] 95.6% | [3] 97.2% | [4] 106% | [5] 114% | [6] 101% | [7] 104% | [8] 97.4% | [9] 98.4%

CCN1CCN(c2cc(C)nc(N(CCCNc3ccnc4cc(Cl)ccc34)Cc3ccc4c(c3)OCO4)n2)CC1
active: [2] -30.4% | [3] -82.2% | [4] -29.5% | [5] -59% | [6] -0.704% | [7] -70% | [8] -88.6% | [9] -82.2%
inactive: [1] 20.1%

Cc1cc2c(-c3nc4ccccn4c3Nc3cccc4ccccc34)c(O)c(O)cc2c(O)c1-c1c(C)cc2c(-c3nc4ccccn4c3Nc3cccc4ccccc34)c(O)c(O)cc2c1O
inactive: [1] 31.4% | [2] 15.2% | [3] 10.8% | [4] 23.3% | [5] 39.6% | [6] 30.9% | [7] 13.1% | [8] 20.4% | [9] 27.2%

CCN1CCN(c2cc(C)nc(N(CCCNc3ccnc4cc(Cl)ccc34)Cc3cccs3)n2)CC1
inactive: [1] 26.4%
active: [2] -14.2% | [3] -85.7% | [4] -20% | [5] -53.8% | [6] 7.31% | [7] -69.4% | [8] -89.8% | [9] -84%

Cc1cc2c(-c3nc4ccccn4c3NC3CCCCC3)c(O)c(O)cc2c(O)c1-c1c(C)cc2c(-c3nc4ccccn4c3NC3CCCCC3)c(O)c(O)cc2c1O
inactive: [1] 32.3% | [2] 10.2% | [3] 42.5% | [4] 26.5% | [5] 39% | [6] 38.2% | [7] 16.6% | [8] 16.9% | [9] 16.5%

CC(C)=CCc1cc2c(cc1O)C1=C(C(=O)C3=C(C1=O)S(=O)(=O)CCN3)C(C=C(C)C)O2 (stereo unspecified)
active: [1] -97.1% | [2] 0.919% | [3] -96.1% | [4] 1.47% | [5] -76.2% | [6] -0.0427% | [7] -65.9% | [8] -100% | [9] -89.1%

COC(=O)C1CCc2sc3ncnc(Nc4cn[nH]c4C(=O)Nc4ccc(CN5CCN(C)CC5)cc4)c3c21 (stereo unspecified)
active: [1] -44.6% | [2] -24% | [3] -72.3% | [4] -0.275% | [5] -78.9% | [6] -1.56% | [8] -77.3% | [9] -0.905%
inactive: [7] 26.4%

Cc1cc(N(CCNc2ccnc3cc(Cl)ccc23)Cc2ccc3c(c2)OCO3)nc(N2CCN(C)CC2)n1
inactive: [1] 38.2% | [6] 29.3%
active: [2] -59.1% | [3] -71.6% | [4] 4.9% | [5] -45.7% | [7] -66.4% | [8] -80.9% | [9] -79.6%

Nc1ncnc2c1ccn2-c1cccc(NC(=O)c2ccc(N3CCOCC3)c(C(F)(F)F)c2)c1
inactive: [1] 57.8% | [2] 21% | [3] 65.3% | [4] 46.6% | [5] 19.4% | [6] 55% | [7] 28.6% | [8] 46.9% | [9] 44.5%

CN1CCN(c2nc(NCCNc3ccnc4cc(Cl)ccc34)c3ccccc3n2)CC1
inactive: [1] 34.6% | [6] 32.6%
active: [2] -14.1% | [3] -57.4% | [4] -10.8% | [5] -35.8% | [7] -38.7% | [8] -78.4% | [9] -63.3%

Cc1cc(N2CCCC2)nc(N(CCCNc2ccnc3cc(Cl)ccc23)Cc2ccc3c(c2)OCO3)n1
active: [2] -15.4% | [3] -76.9% | [4] 4.2% | [5] -66.1% | [7] -62% | [8] -90.5% | [9] -83.4%
inactive: [1] 27.9% | [6] 31.2%

Clc1ccc(/C=C/c2cc(N3CCOCC3)c3cc(Cl)c(Cl)cc3n2)cc1
inactive: [1] 60.2% | [2] 86.3% | [3] 56% | [4] 59.3% | [5] 81.1% | [6] 58% | [7] 95.9% | [8] 62.3% | [9] 98.5%

Clc1ccc2c(NCCCNCc3ccc4c(c3)OCO4)ccnc2c1
active: [2] -10.9% | [3] -69.6% | [8] -86.7% | [9] -72.5%
inactive: [1] 58.1% | [4] 12.9% | [5] 19% | [6] 62% | [7] 59.8%

O=c1[nH]c(N2CCOCC2)nc2scc(-c3ccccc3)c12
inactive: [1] 107% | [2] 101% | [3] 88.8% | [4] 108% | [5] 97.5% | [6] 89.4% | [7] 96.5% | [8] 94.3% | [9] 98.9%

Cc1cc(N(CCNc2ccnc3cc(Cl)ccc23)Cc2cccs2)nc(Cl)n1
active: [2] -50.9% | [3] -29.4% | [4] -35.7% | [5] -63.3% | [7] -44.6% | [8] -92.2% | [9] -67.3%
inactive: [1] 23.9% | [6] 19.3%

O=C(Cn1c(=O)ccn(CCCCCCCCOc2ccc(Br)cc2)c1=O)Nc1ccc(Oc2ccc(Cl)cc2)cc1
inactive: [1] 73.7% | [2] 40.5% | [3] 69.8% | [4] 66.6% | [5] 79.8% | [6] 71.1% | [7] 52.9% | [8] 61.9% | [9] 70.1%

COC(=O)C1=C(C(=O)OC)C23C=C(C)C1C2=C(C)C1(CC1)[C@@](C)(O)C3=O (stereo partly specified)
inactive: [2] 81%
active: [1] 2.57% | [3] -44.4% | [4] 9.08% | [5] -64.4% | [6] 7.19% | [7] -4% | [8] -39.6% | [9] -43.1%

Cc1cc(N2CCOCC2)nc(N(CCNc2ccnc3cc(Cl)ccc23)Cc2cccs2)n1
inactive: [1] 42% | [6] 43.8%
active: [2] 2.63% | [3] -18.4% | [4] -0.994% | [5] -46.5% | [7] -54% | [8] -65.7% | [9] 3%

C=CC(=O)N(C)[C@H]1C[C@H]2OC(C)(C1OC)n1c3ccccc3c3c4c(c5c6ccccc6n2c5c31)C(=O)NC4 (stereo partly specified)
inactive: [1] 28.7%
active: [2] 4.26% | [3] -46.7% | [4] 7.42% | [5] -90.1% | [6] 6.45% | [7] -27% | [8] -49.1% | [9] -1.74%

Cc1cc2c(-c3nc4ccccn4c3NC34CC5CC(CC(C5)C3)C4)c(O)c(O)cc2c(O)c1-c1c(C)cc2c(-c3nc4ccccn4c3NC34CC5CC(CC(C5)C3)C4)c(O)c(O)cc2c1O
inactive: [1] 19.2% | [4] 21.9% | [5] 12.2% | [6] 17%
active: [2] 7.38% | [3] 7.47% | [7] 1.49% | [8] -1.69% | [9] -0.979%

CN(N)c1nc2sc3c(c2c(=O)[nH]1)CCCC3
inactive: [1] 101% | [2] 109% | [3] 88.7% | [4] 102% | [5] 108% | [6] 95.9% | [7] 93% | [8] 98.7% | [9] 98.7%

COc1cc(C2CC(c3ccc(Cl)cc3)=NN2c2ccc(Cl)cc2)cc(OC)c1OC (stereo unspecified)
inactive: [1] 106% | [2] 93.8% | [3] 92% | [4] 79.8% | [5] 89.6% | [6] 90.6% | [7] 95.3% | [8] 93.9% | [9] 90.3%

c1ccc2c(c1)CCN(NCCN1CCCC1)C2
inactive: [1] 110% | [2] 92.2% | [3] 101% | [4] 87% | [5] 99.9% | [6] 96.6% | [7] 98% | [8] 97.7% | [9] 93%

Cc1cc2c(-c3nc4ccccn4c3N)c(O)c(O)cc2c(O)c1-c1c(C)cc2c(-c3nc4ccccn4c3N)c(O)c(O)cc2c1O
inactive: [1] 26% | [2] 14.6% | [4] 13.6% | [5] 25.3% | [6] 20.4% | [8] 14.9% | [9] 25.1%
active: [3] -0.749% | [7] 2.67%

[2H]C1([2H])[C@H](C)O[C@H](C)C([2H])([2H])N1c1ccc(NC(=O)c2cccc(-c3ccc(OC(F)(F)F)cc3)c2C)cn1
inactive: [1] 80.1% | [2] 38.2% | [3] 68.2% | [4] 74.9% | [5] 90% | [6] 71.6% | [7] 73.3% | [8] 81.6% | [9] 77%

CCN(CCN(C)C)C(=O)CNCc1cc(C(N)=O)ccn1
inactive: [1] 112% | [2] 95.2% | [3] 114% | [4] 97.6% | [6] 108% | [7] 104% | [8] 105% | [9] 103%

Nc1c2c(c(O)c3c1=C(CO)C=N3)=NCCS2=O (stereo unspecified)
active: [1] -95.1% | [2] -7.83% | [3] -97.8% | [4] 1.89% | [6] -38.2% | [7] -95.8% | [8] -88.8% | [9] -85.2%

CC1(C)NC(=O)c2[nH]c3c(Cl)c(Cl)ccc3c2C1C#N (stereo unspecified)
inactive: [1] 92.9% | [2] 69.2% | [3] 99.7% | [4] 91.2% | [6] 94.8% | [7] 59.3% | [8] 85.4% | [9] 106%

Nc1c(C(=O)c2ccccc2)sc2nc(-c3cccs3)cc(-c3cccs3)c12
inactive: [1] 68.2% | [2] 18.9% | [3] 74.4% | [4] 58.4% | [6] 53.5% | [7] 35% | [8] 39.4%
